# Records with an inconclusive call do not appear. Unmarked numbers belong to inactive results. The source made the active and inactive calls. Calls follow the shape of the full dose curve.
# Test: Cell Viability - MRC5 (AID 434);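 also: potency reflects cytotoxicity seen as loss of intracellular ATP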
# Conditions: MRC5 lung fibroblast viability, qHTS
# From the text: NIH Chemical Genomics Center [NCGC]
# NIH Molecular Libraries Screening Centers Network [MLSCN]
# National Institutes of Environmental Health Sciences [NIEHS]
# National Toxicology Program [NTP]
# We have developed a 1536-well cell-based assay for quantitative high throughput screening (qHTS) against a number of cell lines to determine in vitro cytotoxicity of small molecules. This particular assay uses the MRC5 cell line which is derived from normal human lung fibroblasts.
# NCGC Assay Protocol Summary:
# The CellTiter-Glo luminescent cell viability assay (Promega) is a homogeneous method to measure the number of viable cells in culture. The end point readout of this assay is based on quantitation of intracellular ATP, an indicator of metabolic activity, using the luciferase reaction. Luciferase catalyzes the oxidation of beetle Luciferin to oxyluciferin and light in the presence of ATP. The luminescent signal is proportional to amount of ATP present.
# Using the CellTiter-Glo luminescent cell viability assay, the amount of cellular ATP was measured in the MRC5 cell line with complete culture medium following compound treatment for 40 hours. The assay was performed in opaque white Kalypsys 1536-well plates. In the screen, tamoxifen and doxorubicin were used as positive controls. Library compounds were measured for their ability to cause acute toxicity in the cell line, as reflected by a decrease in intracellular ATP levels, in a concentration-dependent manner. Data were normalized to the controls for basal activity (DMSO only) and 100% inhibition (100 uM tamoxifen). AC50 values were determined from concentration-response data modeled with the standard Hill equation.
# qHTS protocol for CellTiter Glo MRC5 cellular assay
# [Step] [Parameter] [Value] [Description]
# 1. Reagent; 5 uL; 1500 MRC5 cells/well
# 2. Time; 5 hr; 37 °C incubation
# 4. Controls; 23 nL; Tamoxifen 0.34 uM to 100 uM & Doxorubicin 0.02 nM to 100 uM
# 5. Time; 40 hr; 37 °C incubation
# 6. Reagent; 5 uL; CellTiter Glo reagent
# 7. Time; 20 min; Room Temperature
# 8. Detection; Luminescence; Viewlux plate reader
# Keywords: cell viability, cytotoxicity, MRC5 cell line, luminescence, NTPHTS, NTPHTS_NCGC, NIEHS, EPA, DSSTox, MLSMR, MLSCN, NIH Roadmap, qHTS, NCGC
# Potency is read from the fitted curve at half-maximal effect.
row,SMILES,Potency
1,O=C1O[C@H]([C@@H](O)CO)C(O)=C1O,> 92 µM
2,Cc1cc2nc3c(=O)[nH]c(=O)nc-3n(C[C@H](O)[C@H](O)[C@H](O)CO)c2cc1C,> 92 µM
3,NCCNCCNCCNCCN,> 92 µM
4,CC1(C)[C@@H]2CC[C@@]1(C)C(=O)C2,> 92 µM
5,Nc1ccc(S(=O)(=O)Nc2nccs2)cc1,> 92 µM
6,NC(=O)N/N=C/c1ccc([N+](=O)[O-])o1,> 92 µM
7,C[C@]12C[C@H](O)[C@H]3[C@@H](CCC4=CC(=O)CC[C@@]43C)[C@@H]1CC[C@@H]2C(=O)CO,> 92 µM
8,[Cl][In]([Cl])[Cl],> 92 µM
9,Cc1cc(CC(=O)O)n(C)c1C(=O)c1ccc(Cl)cc1,> 92 µM
10,CCCCOC(=O)c1ccc(O)cc1,> 92 µM
11,COc1ccccc1O,> 92 µM
12,CCCCCCCCCCCCOS(=O)(=O)O,> 92 µM
13,NC(=O)c1ncn([C@@H]2O[C@H](CO)[C@@H](O)[C@H]2O)n1,> 92 µM
14,Oc1cccc(O)c1,> 92 µM
15,Cc1c(O)cccc1C(=O)N[C@@H](CSc1ccccc1)[C@H](O)CN1C[C@H]2CCCC[C@H]2C[C@H]1C(=O)NC(C)(C)C,31.7 µM (active)
16,NCCNCCNCCN,> 92 µM
17,O=C1c2c(O)cccc2Cc2cccc(O)c21,> 92 µM
18,CC12CCC(CC1)C(C)(C)O2,> 92 µM

# Source: PubChem BioAssay (NCATS)
